Test results as given in PubChem BioAssay (NCI).
This is part of a sample that, as a whole, favours compounds with a hit. Of some 79,000 tested, about 15% had one in any assay. No stated cut-off is given here; in the data, active means growth inhibition above about 70%; inactive means the rest.

Experiments:
[1] = NCI Yeast Anticancer Drug Screen. Data for the rad50 strain (AID 155);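 further: 0% = growth of vehicle-only cultures of the same strain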; conditions: S. cerevisiae rad50 strain growth inhibition; at 50.0 µM; hits give high values
In short: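 Relative growth inhibition (compound vs vehicle) was measured in yeast with a defined repair-gene alteration.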

[2] = NCI Yeast Anticancer Drug Screen. Data for the mec2-1 strain (AID 157); conditions: S. cerevisiae mec2-1 strain, at 50.0 µM, hits give high values
In short: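 Compounds were applied to mec2-1 yeast cells. Their growth was then compared with that of vehicle-treated cultures to give growth inhibition.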

[3] = NCI Yeast Anticancer Drug Screen. Data for the sgs1 mgt1 strain (AID 161);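 further: 0% = growth of cultures given vehicle only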; conditions: S. cerevisiae sgs1 mgt1 strain, at 50.0 µM, hits give high values
In short: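 Compounds are added to genetically altered yeast, and growth is compared with cultures given vehicle alone to give percent inhibition.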

[4] = NCI Yeast Anticancer Drug Screen. Data for the cln2 rad14 strain (AID 165);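 further: 0% = growth equal to vehicle treated cultures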; conditions: S. cerevisiae cln2 rad14 strain, at 50.0 µM, hits give high values
In short: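 Strain: cln2 rad14 yeast, altered in cell cycle control and DNA damage repair. Read-out: growth inhibition vs vehicle.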

[5] = NCI Yeast Anticancer Drug Screen. Data for the bub3 strain (AID 167); conditions: S. cerevisiae bub3 mutant strain, at 50.0 µM, hits give high values
In short: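 Screening used yeast with an engineered genetic alteration affecting cell cycle control. Compound-exposed cultures were compared with vehicle cultures, and reduced growth was taken as inhibition.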

[6] = NCI Yeast Anticancer Drug Screen. Data for the mlh1 rad18 strain (AID 175); conditions: S. cerevisiae mlh1 rad18 strain growth inhibition; at 50.0 µM; hits give high values
In short: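 A repair-deficient yeast strain is exposed to test compound, and growth is scored relative to vehicle-treated controls.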

Measured: growth inhibition

O=C(Nc1ccccc1SC(/C=C/NNC1=NC(c2ccccc2)C(c2ccccc2)=NN1)c1ccccc1)c1ccc(Cl)cc1Cl (stereo not given)
inactive: [1] -35% | [2] -7.7% | [3] -22.8% | [4] 24.8% | [5] 0.15% | [6] -13.4%

C1=C(c2ccccc2)Cc2ccccc21
inactive: [1] 13.4% | [2] 24.4% | [3] 19.9% | [4] -14.8% | [5] 15.4% | [6] 23.9%

N#C/C(=C\NC(=S)Nc1ccc(S(=O)(=O)Nc2nccs2)cc1)C(=O)c1ccc2ccccc2c1
inactive: [1] 7.7% | [2] 1.8% | [3] 14.3% | [4] -9.75% | [5] -8% | [6] 16.4%

CC(C)CCCC(C)C1CCC2C3CC=C4CC(O[N+](=O)[O-])CCC4(C)C3CCC12C (stereo not given)
inactive: [1] -24.8% | [2] -6% | [3] -17.1% | [4] -13.8% | [5] -5.15% | [6] 17.9%

O=C(/C(=C(/[O-])C(F)(F)F)[n+]1cccc2ccccc21)C(F)(F)F
inactive: [1] -8.6% | [2] -4.65% | [3] -11.2% | [4] -10.4% | [5] -1.4% | [6] 5.2%

O=C1OI(OI2OC(=O)c3ccccc32)c2ccccc21 (tested in a mixture with another compound)
inactive: [1] 11.7% | [2] -9.6% | [3] -19.1% | [4] -9.85% | [5] 17.9% | [6] 9.45%

CC(C)C(C)(O)C#CC(C)(O)C(C)C (stereo not given)
inactive: [1] 1.4% | [2] 8.85% | [3] 3.25% | [4] -15.5% | [5] 23.9% | [6] 12.1%

CCC(=O)OCCN(C)C
inactive: [1] -28% | [2] -50.4% | [3] 0.65% | [4] 10.8% | [5] -19.3% | [6] -8.35%

COc1cc(/C=C/C=C2\CC/C(=C\C=C\c3ccc(O)c(OC)c3)C2=O)ccc1O
inactive: [1] 10.2% | [2] 18.4% | [3] 31.4% | [4] 37.7% | [5] 29.5% | [6] -9.1%

CCCCCCCC/C=C\CCCCCCCC(=O)N(C)CC(=O)O
inactive: [1] 43.2% | [2] 38.2% | [3] 39.2% | [4] 21.1% | [5] 30.7% | [6] 29.1%

c1ccc(CNc2ncnc3n[nH]nc23)cc1
inactive: [1] -14% | [2] -11.8% | [3] 1.2% | [4] 0.3% | [5] 20.1% | [6] -8.3%

C[n+]1cn(C2=C([O-])c3ccccc3C(=O)/C2=N\S(=O)(=O)c2ccccc2)c2ccccc21
inactive: [1] 0.95% | [2] 4.8% | [3] 2.4% | [4] -0.6% | [5] 4.35% | [6] -28.9%

CC(=O)Nc1ccc(N=NN(C)c2ccccc2)cc1
inactive: [1] 29.4% | [2] 36% | [3] 47.1% | [4] 5.45% | [5] 19.8% | [6] 44.4%

COc1cccc(OC)c1OC(=O)/C=C\C(=O)Oc1c(OC)cccc1OC
inactive: [1] 29.9% | [2] -8.65% | [3] 18.8% | [4] -3.75% | [5] -2.05% | [6] 20.8%

C=CCOC(=O)Cc1ccccc1C(=O)OCC=C
inactive: [1] -7.55% | [2] -1.2% | [3] -6.6% | [4] -42.2% | [5] 21.4% | [6] -6.25%

COc1ccc(C(=O)Nc2ccccc2CCC2CCCCN2C)cc1 (stereo not given)
inactive: [1] 29.2% | [2] 3% | [3] 10.3% | [4] 22.4% | [5] 1.15% | [6] 19%

O=c1c(SCc2ccc(Cl)c(Cl)c2)c(SCc2ccc(Cl)c(Cl)c2)cnn1-c1ccccc1
inactive: [1] -8.5% | [2] -11.5% | [3] -6.05% | [4] -1.6% | [5] -13.4% | [6] 15.3%

Clc1ccc(CSC2=NCCN2)cc1Cl
inactive: [1] -17% | [2] -26.4% | [3] -21.9% | [4] -24.4% | [5] -14% | [6] 12.8%

C[C@H](CCC(=O)O)[C@H]1CC[C@H]2[C@@H]3[C@@H](O)C[C@@H]4C[C@H](O)CC[C@]4(C)[C@H]3C[C@H](O)[C@]12C
inactive: [1] -3.3% | [2] -7.05% | [3] 11.1% | [4] -20.6% | [5] -14.7% | [6] 7.8%

O=C1NC(c2ccc(Cl)cc2)(c2ccc(Cl)cc2)C(=O)N1Cl
inactive: [1] -4.8% | [2] -1.6% | [3] 8.05% | [4] 16.9% | [5] 11.6% | [6] -16.4%

C=C1CC(OC(C)=O)/C=C(/C)CCC(C(C)(C)O)CC1O (stereo not given)
inactive: [1] 6.7% | [2] -32% | [3] -11.2% | [4] 7.65% | [5] -8% | [6] -20.9%

COc1ccc(C(=O)O)cc1
inactive: [1] 12.3% | [2] -19.8% | [3] -32.7% | [4] -41% | [5] -2.9% | [6] -4.25%

O=C(NCCNC(=O)c1cccc([N+](=O)[O-])c1O)c1cccc([N+](=O)[O-])c1O
inactive: [1] 19.6% | [2] 6.8% | [3] -2.85% | [4] -9% | [5] -3.2% | [6] 11.8%

Cc1cc(S(=O)(=O)O)cc(C(C)(C)C)c1O
inactive: [1] -15.6% | [2] -11.4% | [3] 6.3% | [4] 6.25% | [5] -2.45% | [6] -20.6%

O=C1c2ccccc2C(=O)N1n1c(Cc2ccccc2)n[nH]c1=O
inactive: [1] -16.1% | [2] -28.2% | [3] -41.5% | [4] -10.8% | [5] -16.5% | [6] -16.2%

OCc1ccncc1
inactive: [1] -5.85% | [2] -13.2% | [3] -9.65% | [4] -47.4% | [5] 10.4% | [6] -2.05%

CC(OC(=O)Nc1ccccc1)c1ccccc1 (stereo not given)
inactive: [1] 37.2% | [2] 7.9% | [3] 11.9% | [4] 9.9% | [5] 9.2% | [6] 17.4%

Cc1cc(Cl)ccc1OCCCC(=O)NC(Cc1ccccc1)C(=O)O (stereo not given)
inactive: [1] 4.85% | [2] 8.95% | [3] -2.15% | [4] 27.5% | [5] -4.2% | [6] 0%

Cc1n[nH]c(=O)n1Nc1ccccc1
inactive: [1] 13.2% | [2] -7.7% | [3] 9.1% | [4] 13.3% | [5] 1.5% | [6] 6.6%

CC(C)CCC[C@@H](C)[C@H]1CC[C@H]2[C@@H]3C[C@@H](O)[C@@]4(O)C[C@@H](O)CC[C@]4(C)[C@H]3CC[C@]12C
inactive: [1] 27.6% | [2] 8.65% | [3] 14.1% | [4] -12.4% | [5] -7.25% | [6] 19.5%

CCOCCOC(=O)/C=C/c1ccccc1
inactive: [1] 17.6% | [2] -9.6% | [3] -4.35% | [4] -46.8% | [5] 8.15% | [6] -3.15%

CN1C/C(=C/c2ccc(N(C)C)cc2)C(=O)/C(=C/c2ccc(N(C)C)cc2)C1
inactive: [1] -2.45% | [2] -6.9% | [3] -16.9% | [4] -5.3% | [5] -3.7% | [6] -18.9%

CCCCCCCCCCNC(=O)CCC(NC(=O)c1ccc(N(C)Cc2cnc3nc(N)nc(N)c3n2)cc1)C(=O)NCCCCCCCCCC (stereo not given)
inactive: [1] 5.7% | [2] 3.35% | [3] -4.15% | [4] 6.1% | [5] -13.2% | [6] -3.65%

C=CCOC(=O)C1CCCCC1C(=O)OCC=C (stereo not given)
inactive: [1] 1.45% | [2] -1.65% | [3] 1.4% | [4] 3.3% | [5] 21.6% | [6] 1.9%

COC(=O)CN(CC(=O)OC)C(C)=O
inactive: [1] -9.2% | [2] -4.35% | [3] -0.05% | [4] 2.7% | [5] 13.5% | [6] 0.6%

Cc1cc(C)c2c(-c3ccccc3)cc(=O)[nH]c2c1
inactive: [1] -33% | [2] -16.1% | [3] -29.4% | [4] -3.55% | [5] -33.7% | [6] -51.1%

CC(C)C1C(=O)CCCC1=O
inactive: [1] -10.5% | [2] 9.6% | [3] -5.5% | [4] -12.9% | [5] -17.5% | [6] -3.35%

Brc1cccc(N=NN2CCCC2)c1
inactive: [1] 14.7% | [2] 25.4% | [3] 28.9% | [4] 9.6% | [5] 7.7% | [6] 47.1%

Nc1nc2ncn(CC(O)COC(=O)c3ccccc3)c2c(=O)[nH]1 (stereo not given)
inactive: [1] 23.8% | [2] -8.85% | [3] 27.3% | [4] 28.3% | [5] 27.4% | [6] 39.2%

N#Cc1cccc(N2C(=O)c3c(c(-c4ccccc4)c(-c4ccc(Sc5ccc(-c6c(-c7ccccc7)c7c(c(-c8ccccc8)c6-c6ccccc6)C(=O)N(c6cccc(C#N)c6)C7=O)cc5)cc4)c(-c4ccccc4)c3-c3ccccc3)C2=O)c1
inactive: [1] -48.6% | [2] -44.2% | [3] -41% | [4] -14.8% | [5] -68.8% | [6] -60.8%
